In the supplement of paper PMC4894684 one finds parasite growth data, which are given here for 38 compounds.

Where a name gives a salt, the structure may show the parent alone. ± gives the standard deviation of the averaged measurements. Where only a bound is given, the exact number is not on record here.

In this test the test system is Toxoplasma gondii RH (in HFF). The experiment in a line: parasite growth relative to the screen mean (all compounds = 100%); higher = less inhibition of parasite growth. The note with it: 5 µM; 72 h; oxygen 21 %. In short, it runs like this:
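Growth values are relative to the mean of the whole screen and averaged over duplicate screens, with all compounds together set to 100%. Parasites (RH β-Gal–GFP Toxoplasma, MOI 1:5) were added within 2 h of pinning compounds at 5 µM final onto confluent human foreskin fibroblasts and grown 72 h at 21% O2. Parasite number came from CPRG β-Gal readings against in-plate standard curves.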
With `Clc1cccc2c1CN(C1=NCCN1)C2`, the parasite growth came out at 92.2 ± 25%.

`CC1(C)CCC(C)(C)c2cc(C3(c4ccc(C(=O)O)cc4)OCCO3)ccc21` registered a parasite growth of 115 ± 34%.

`CC(=O)N(OCc1ccccc1)[C@H]1c2cc(C#N)ccc2OC(C)(C)[C@H]1O` returned a parasite growth of 112 ± 33%.

`S=C(S)N1CCCC1` [Pyrrolidinedithiocarbamate ammonium] had a parasite growth of under 0%.

Compound `COc1cc(C(=O)OCCCN2CCCN(CCCOC(=O)c3cc(OC)c(OC)c(OC)c3)CC2)cc(OC)c1OC` [Dilazep dihydrochloride] displayed a parasite growth of 54.3 ± 11%.

Compound `N#C/C(=C\c1ccc(O)c(O)c1)C(=O)OCCc1cccs1` displayed a parasite growth of 132 ± 15%.

Turning to `CN1CC(=O)N=C1NC(=O)Nc1cccc(Cl)c1` [Fenobam], the parasite growth came to 134 ± 5.3%.

`COc1c(C)c2c(c(O)c1C/C=C(\C)CCC(=O)O)C(=O)OC2` [Mycophenolic acid] registered a parasite growth of under 0%.

`O=C1C(Cl)=C(NCCN2CCOCC2)C(=O)c2ncccc21` came in with a parasite growth of 25.7 ± 24%.

On to `O=C1NC(=O)c2cc(Nc3ccc(F)cc3)c(Nc3ccc(F)cc3)cc21`, for which the parasite growth was determined as 171 ± 51%.

With `Cc1cc(C)cc(C(=O)N(C)[C@H](Cc2ccc(-c3ccccc3)cc2)C(=O)N[C@@H](Cc2c[nH]c3ccccc23)C(=O)O)c1`, the parasite growth worked out at 146 ± 20%.

Take `CC1(C)Oc2ccc(C#N)cc2[C@H](N2CCCC2=O)[C@H]1O` [Cromakalim]: the parasite growth is 127 ± 5.1%.

`CC[C@@H]1C(=O)OC[C@@H]1Cc1cncn1C` [Pilocarpine hydrochloride]: the parasite growth is 76.5 ± 19%.

Take `O=C(c1ccc(F)cc1)C1CCN(CCn2c(=O)[nH]c3ccccc3c2=O)CC1` [Ketanserin tartrate]: the parasite growth came to 183 ± 33%.

`COC(=O)C1=C(C)NC(C)=C([N+](=O)[O-])[C@H]1c1ccccc1C(F)(F)F` gave a parasite growth of 153 ± 8.1%.

`Clc1ccc2c(c1)N=C(N1CCNCC1)c1ccccc1N2` [N-Desmethylclozapine] yielded a parasite growth of 59.7 ± 2.8%.

`O=C(O)Cn1c(C(=O)Nc2nc(-c3ccccc3Cl)cs2)cc2ccccc21` registered a parasite growth of 133 ± 2.8%.

As to `CC(C)n1nnc2cc(C(=O)O)ccc21`, the parasite growth was 81.9 ± 22%.

As to `CN1c2cc3c(cc2N=C(c2ccc(C(=O)O)cc2)c2ccccc21)C(C)(C)CCC3(C)C`, the parasite growth amounted to 61.4 ± 34%.

Turning to `O=c1c(-c2ccc(O)cc2)coc2cc(O)ccc12` [Daidzein], the parasite growth stood at 77.8 ± 43%.

Consider `O=C1C=CC(=O)C2=C1C1c3ccccc3C2c2ccccc21`, for which the parasite growth was 137 ± 48%.

As for `c1ccc2nc(C3=NCCN3)cnc2c1` [BU 239 hydrochloride], the parasite growth stood at 102 ± 22%.

The compound `Nc1[nH]nc2nc3ccccc3nc12` displayed a parasite growth of 142.8 ± 0.82%.

As for `Cc1ccc(OCC(O)C(C)NC(C)C)c2c1CCC2` (stereo not drawn) [ICI-118,551 hydrochloride], the parasite growth is 92.9 ± 14%.

For `CN(Cc1ccccc1)C(=O)[C@H](Cc1ccc2ccccc2c1)NC(=O)[C@@H]1C[C@@H](O)CN1C(=O)c1cn(C)c2ccccc12`, the parasite growth amounted to 138 ± 4.8%.

Take `O=c1cc(-c2ccccc2)oc2cc(O)c(O)c(O)c12` [Baicalein]: the parasite growth came to 173 ± 30%.

Take `CC1(COc2ccc(CC3SC(=O)NC3=O)cc2)CCCCC1` (stereo not drawn) [Ciglitazone]: the parasite growth amounted to 100 ± 22%.

`CS(=O)(=O)c1ccc(Cn2c3c(c4cc(F)cc(F)c42)CCCC3CC(=O)O)cc1` (stereo not drawn) yielded a parasite growth of 120 ± 6.7%.

With `CC1c2ccccc2CN1CC1=NCCN1` (stereo not drawn), the parasite growth was determined as 131 ± 4.2%.

Compound `COc1ccc(Br)cc1S(=O)(=O)NC(=O)/C=C/c1ccccc1Cc1ccc2ccccc2c1` came in with a parasite growth of 125 ± 12%.

Regarding `Clc1ccc2nsnc2c1NC1=NCCN1` [Tizanidine hydrochloride], the parasite growth stood at 113 ± 2.4%.

`C1CCC(N=C(NC23CC4CC(CC(C4)C2)C3)N2CCOCC2)CC1` showed a parasite growth of 100 ± 31%.

`COC(=O)C(Cc1ccc(OCCn2c(=O)sc3cc(C(=O)c4ccccc4)ccc32)cc1)C(=O)OC` returned a parasite growth of 120 ± 5.3%.

In turn, `COc1ccc2[nH]c([S+]([O-])Cc3ncc(C)c(OC)c3C)nc2c1` (stereo not drawn) [Omeprazole] returned a parasite growth of 178 ± 7.3%.

For `Fc1ccc(C(c2ccc(F)cc2)N2CCN(C/C=C/c3ccccc3)CC2)cc1` [Flunarizine dihydrochloride], the parasite growth came to 56.3 ± 12%.

Compound `CN1CCN(CCc2ccc(Cl)c(Cl)c2)CC1` [BD 1063 dihydrochloride] had a parasite growth of 50.9 ± 5.6%.

`Oc1ccc(C2CNCCc3c2cc(O)c(O)c3Cl)cc1` (stereo not drawn) [Fenoldopam hydrochloride] registered a parasite growth of 105 ± 14%.

For the compound `Nc1ncn([C@H]2C[C@H](O)[C@@H](CO)O2)c(=O)n1` [Decitabine], the parasite growth is 119 ± 9.9%.
